Screening results deposited in PubChem BioAssay by National Center for Advancing Translational Sciences (NCATS).
Shown are actives, neighbours in structure and some others; about 10% of the full set was active somewhere.
CtBP-E1A blk – inhibitors of CtBP/E1A interaction. AID 651724. 340,000 tested, 0.49% active. AlphaScreen GST-E1A/His-CtBP binding, 1536-well; active compounds read low. activity change, % (test concentration not listed); in the data active = activity change below about -65%; inconclusive = mostly about -30% to -63%; note: % is set by controls: 0 for no effect and ±100 for the full control effect
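Steps: dispense buffer (Tris pH 8.0, NaCl 300 mM, TCEP 1 mM, BSA, Tween 20); add 5X protein mix (GST-E1A, His-CtBP, 125 nM each); pin 23 nL compound; 2 h at 37 °C, dark; add 5X beads (50 ug/mL); 1 h; read.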
G9a inh – inhibitors of human histone lysine methyltransferase G9a | Q96KQ7 | G9a H3K9 monomethylation, AlphaScreen, 2 h | Potency, µM (highest dose often 102 µM), for the others: at the top dose activity, negative = inhibition, most hits filed as inhibitors | 350,000 tested, 8.8% active | AID 504332; note: potency is the fitted concentration of half-maximal effect; % is set by controls: 0 for no effect and ±100 for the full control effect; nearly all actives have a fitted effect of over 75% in size
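Enzyme 20 nM + cpd, 15 min RT; add b-H3K9 pep 500 nM / SAM 20 uM; 2 h RT; anti-H3K9me1 Ab 0.5 ug/mL + SA donor / anti-rabbit acceptor beads 20 ug/mL each, 10 min; AlphaScreen read.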
BAZ2B block – inhibitors of human BAZ2B bromodomain; Potency, µM (doses to about 114 µM), inactives show top-dose activity change, negative = inhibition, usual class: inhibitors; Q9UIF8; AlphaScreen BAZ2B-H3K14Ac peptide displacement; 360,000 tested, 4.4% active; note: potency is the fitted concentration of half-maximal effect; % is set by controls: 0 for no effect and ±100 for the full control effect; nearly all actives have a fitted effect of over 60% in size
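Protein-peptide AlphaScreen: BAZ2B 50 nM, b-H3K14Ac 50 nM, 1x PBS pH 7.4 + 0.01% Tween-20. Preincubation 30 min RT; cpd 30 min RT (top 110 uM); beads 20 min RT, light-protected.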
JMJD2A Tudor inh – inhibitors of human JMJD2A Tudor domain | O75164 | AlphaScreen JMJD2A-Tudor / H3K4me3 peptide binding | Potency, µM (series often up to 114 µM), without a hit: at the top dose activity change, negative = inhibition, usual class: inhibitors | 390,000 tested, 4.4% active | AID 504339; note: potency is the fitted concentration of half-maximal effect; % is set by controls: 0 for no effect and ±100 for the full control effect; nearly all actives have a fitted effect of over 50% in size
Target sequence (O75164 whole entry, looked up, the tested form may be a part): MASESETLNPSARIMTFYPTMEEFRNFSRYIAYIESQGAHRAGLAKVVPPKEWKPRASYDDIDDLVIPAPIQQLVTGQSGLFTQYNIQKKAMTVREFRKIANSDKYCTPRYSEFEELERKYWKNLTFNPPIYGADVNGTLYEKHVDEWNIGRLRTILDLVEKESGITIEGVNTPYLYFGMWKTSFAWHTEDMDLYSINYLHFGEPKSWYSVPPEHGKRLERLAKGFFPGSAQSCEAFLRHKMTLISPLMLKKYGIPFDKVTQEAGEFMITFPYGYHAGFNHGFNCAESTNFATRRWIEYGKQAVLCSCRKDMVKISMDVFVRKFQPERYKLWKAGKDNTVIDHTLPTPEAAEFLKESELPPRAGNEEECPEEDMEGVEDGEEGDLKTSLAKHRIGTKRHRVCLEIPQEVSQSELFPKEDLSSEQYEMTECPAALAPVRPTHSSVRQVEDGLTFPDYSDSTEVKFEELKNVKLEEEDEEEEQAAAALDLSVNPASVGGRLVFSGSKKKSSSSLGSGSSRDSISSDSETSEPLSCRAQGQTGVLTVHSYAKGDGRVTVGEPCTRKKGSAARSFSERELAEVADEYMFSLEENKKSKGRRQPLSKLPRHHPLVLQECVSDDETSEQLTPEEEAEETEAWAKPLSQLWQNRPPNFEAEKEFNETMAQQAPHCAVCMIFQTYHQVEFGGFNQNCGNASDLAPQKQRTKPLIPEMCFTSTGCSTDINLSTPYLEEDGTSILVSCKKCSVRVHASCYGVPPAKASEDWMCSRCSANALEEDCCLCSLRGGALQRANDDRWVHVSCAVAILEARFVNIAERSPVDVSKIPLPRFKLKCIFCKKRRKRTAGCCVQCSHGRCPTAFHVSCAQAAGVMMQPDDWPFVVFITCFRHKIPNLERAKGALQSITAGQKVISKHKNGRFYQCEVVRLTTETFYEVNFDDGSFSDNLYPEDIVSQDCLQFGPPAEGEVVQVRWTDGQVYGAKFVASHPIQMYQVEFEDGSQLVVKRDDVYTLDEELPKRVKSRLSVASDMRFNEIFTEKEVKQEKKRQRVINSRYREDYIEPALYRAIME
Six1-Eya2 inh – Six1/Eya2 interaction inhibition. AlphaScreen GST-Six1/His-Eya2 binding, biochemical; active compounds read low. activity change, % (no concentration beside the values). AID 651725. 360,000 tested, 0.56% active. Q15475+O00167; in the data active = activity change below about -65%; inconclusive = mostly about -30% to -63%; note: % is set by controls: 0 for no effect and ±100 for the full control effect
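AlphaScreen with GST-Six1 and His-Eya2 (5X mix: 250 nM and 500 nM), glutathione donor and nickel acceptor beads; buffer 50 mM Tris pH 8.0, 300 mM NaCl, 1 mM TCEP; 1 h at 37 C in the dark.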
HP1b binding inh – HP1-beta chromodomain-methylated histone interaction inhibition. Potency, µM (titrated, usually from 114 µM), for inactives: top-dose activity change, negative = inhibition, usual class: inhibitors. 390,000 tested, 0.56% active. P83916. AlphaScreen HP1-beta / biotin-H3K9me3 peptide binding; note: potency is the fitted concentration of half-maximal effect; nearly all actives have a fitted effect of over 70% in size
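AlphaScreen: HP1-beta (50 nM) preformed 30 min with biotin-H3(1-18)K9me3 peptide (50 nM) in PBS pH 7.4, 0.01% Tween-20. Compound added for 30 min at RT, then streptavidin donor/nickel chelate acceptor beads (10 ug/mL) for 30 min.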
Numbers without * were called inactive; [ ] = remark or other dose. Unless noted, calls come from the whole dose curve; as a rule, active = well fitted inhibition curve with a large enough effect; inconclusive = small, poorly fitted or top-dose-only effect; inactive = no such curve, though single readings can be large or run the other way.

`Cn1c(SCc2ccc(F)cc2)nc2ccc(C(=O)NCc3ccc(F)cc3)cc21` gave G9a inh 6%[59 µM], BAZ2B block 2%, JMJD2A Tudor inh -20% and HP1b binding inh 23%.
`CCOC(=O)c1c(C)[nH]c(C)c1C(=O)COC(=O)c1ccccc1O` gave CtBP-E1A blk -1, G9a inh 50µM*, BAZ2B block -34%, JMJD2A Tudor inh -21%, Six1-Eya2 inh -15 and HP1b binding inh 7%.
Cc1ccccc1N(C(=O)CS(=O)CC(=O)Nc1ccc(F)cc1)C(C)C(=O)NC(C)(C)C (centres undefined) was read as CtBP-E1A blk -2, G9a inh 13%, BAZ2B block 3%, JMJD2A Tudor inh -11%, Six1-Eya2 inh 7 and HP1b binding inh inconclusive.
`Cc1ccc(-n2c(O)c(/C=N/Nc3ccc(S(=O)(=O)N4CCOCC4)cc3[N+](=O)[O-])c3ccccc3c2=O)c(C)c1` gave CtBP-E1A blk inconclusive, G9a inh 8.9µM*, BAZ2B block 13µM*, JMJD2A Tudor inh 28µM*, Six1-Eya2 inh inconclusive and HP1b binding inh 4µM*.
For Cc1ccc(N(C(=O)CCCC(=O)Nc2ccccn2)C(C(=O)NC2CCCC2)c2ccc(O)cc2)cc1C (centres undefined) the results were CtBP-E1A blk 1, G9a inh 8.9µM*, BAZ2B block 3%, JMJD2A Tudor inh -21%, Six1-Eya2 inh 3 and HP1b binding inh -6%.
`COc1ccc(/C=N/OCC(=O)OCC(=O)N(C)c2ccccc2)cc1` gave CtBP-E1A blk 3, G9a inh 50µM*, BAZ2B block -2%, JMJD2A Tudor inh -2%, Six1-Eya2 inh -2 and HP1b binding inh 21%.
Screening COc1ccc(C2=NN(C(=O)c3ccco3)C(c3ccco3)C2)cc1OC (centres undefined) returned CtBP-E1A blk inconclusive, G9a inh inconclusive, BAZ2B block -35%, JMJD2A Tudor inh -23%, Six1-Eya2 inh -30 and HP1b binding inh 16%.
`COc1ccc(-c2cc(C(=O)Oc3ccc(C)c(C)c3)c3ccccc3n2)cc1` gave G9a inh 74%[59 µM], BAZ2B block 57%, JMJD2A Tudor inh 41% and HP1b binding inh 63%.
For CC(=O)N1CCc2c(sc3c2c(=O)n(-c2cc(Cl)ccc2C)c(=O)n3C)C1 the results were G9a inh -20%[59 µM], BAZ2B block -21%, JMJD2A Tudor inh -8% and HP1b binding inh 34%.
Screening CCCNC(=O)c1c(C)nn(-c2cccc(C)c2)c1-n1cccc1 returned G9a inh 6%[59 µM], BAZ2B block -1%, JMJD2A Tudor inh 24% and HP1b binding inh 43%.
Screening O=C(CSc1nnc(-c2ccncc2)o1)c1cccc([N+](=O)[O-])c1 returned CtBP-E1A blk -3, G9a inh 33%[12.7 µM], BAZ2B block -20%, JMJD2A Tudor inh -22%, Six1-Eya2 inh 0 and HP1b binding inh -7%.
O=C(O)COc1ccc(C(=O)c2cccs2)c(Cl)c1Cl was read as G9a inh -40%[12.7 µM].
Screening CCN1C(c2ccccc2)=C(c2ccccc2)S/C1=C\C=C1/SC(=S)N(C)C1=O returned CtBP-E1A blk -27, JMJD2A Tudor inh 7.9µM*, Six1-Eya2 inh inconclusive and HP1b binding inh 8.9µM*.
`COc1ccc(-c2nc(NC(=O)c3[nH]c(C)c(C(C)=O)c3C)sc2C)cc1` gave CtBP-E1A blk -2, G9a inh 50µM*, BAZ2B block inconclusive, JMJD2A Tudor inh inconclusive, Six1-Eya2 inh -15 and HP1b binding inh -14%.
`CN(Cc1ccccc1)C(=O)NC1CCCCC1` gave CtBP-E1A blk 2, G9a inh 26%[59 µM], BAZ2B block 45%, JMJD2A Tudor inh -2%, Six1-Eya2 inh 0 and HP1b binding inh 36%.
`COCCn1c(SCCCc2ccccc2)nc2c1c(=O)[nH]c(=O)n2C` gave CtBP-E1A blk 1, G9a inh 50µM*, BAZ2B block 9%, JMJD2A Tudor inh -2%, Six1-Eya2 inh 0 and HP1b binding inh -11%.
Screening COc1ccc(OC)c(NC(=S)N(CCc2c(C)[nH]c3ccccc23)Cc2cccs2)c1 returned CtBP-E1A blk -21, G9a inh 56µM*, BAZ2B block inconclusive, JMJD2A Tudor inh inconclusive, Six1-Eya2 inh inconclusive and HP1b binding inh 8%.
For NC(=O)c1ccccc1NC(=O)COc1ccc2c(c1)OCO2 the results were CtBP-E1A blk -1, G9a inh -3%, BAZ2B block 0%, JMJD2A Tudor inh -9%, Six1-Eya2 inh -21 and HP1b binding inh 4%.
Screening COc1cc([N+](=O)[O-])ccc1N1C(=O)C2C3C=CC(C4CC34)C2C1=O (centres undefined) returned CtBP-E1A blk 21, G9a inh 40µM*, BAZ2B block -27%, JMJD2A Tudor inh -12%[57.1 µM], Six1-Eya2 inh -3 and HP1b binding inh 20%.
Cc1ccc(/C=C/C(=O)NCC2COc3ccccc3O2)o1 (centres undefined) was read as CtBP-E1A blk 1, G9a inh inconclusive, BAZ2B block inconclusive, JMJD2A Tudor inh 56µM*, Six1-Eya2 inh -3 and HP1b binding inh inconclusive.
Screening O=C(Cc1ccccc1)Nc1cccc([N+](=O)[O-])c1 returned CtBP-E1A blk 5, G9a inh inconclusive, BAZ2B block -2%, JMJD2A Tudor inh -6%, Six1-Eya2 inh 0 and HP1b binding inh 65%.
`Nc1cccc2c1C(=O)N(C(=O)c1ccco1)C2=O` gave CtBP-E1A blk 6, G9a inh inconclusive, BAZ2B block 4%, JMJD2A Tudor inh -5%, Six1-Eya2 inh 10 and HP1b binding inh 45%.
Cc1nn2c(=O)cc(COC(=O)c3cccc(NC(=O)COc4ccccc4C)c3)nc2s1 was read as G9a inh 10%[12.7 µM], BAZ2B block -8%, JMJD2A Tudor inh -9% and HP1b binding inh 19%.
Screening Cc1cccc(C)c1-n1c(C)cc(/C=N\NC(=O)CC(=O)NC2CCCCC2)c1C returned CtBP-E1A blk 0, G9a inh -4%[59 µM], BAZ2B block 50µM*, JMJD2A Tudor inh inconclusive, Six1-Eya2 inh -12 and HP1b binding inh inconclusive.
`COc1ccc(NC(=O)COC(=O)c2ccc(-n3cnnn3)cc2)cc1Cl` gave CtBP-E1A blk -14, G9a inh 40µM*, BAZ2B block 3%, JMJD2A Tudor inh -11%, Six1-Eya2 inh -11 and HP1b binding inh 19%.
Screening CC(C)(C)c1ccc(C(=O)NCC(=O)OCC(=O)c2ccc3c(c2)-c2ccccc2C3)cc1 returned CtBP-E1A blk -7, G9a inh 16%[59 µM], BAZ2B block -9%, JMJD2A Tudor inh -8%, Six1-Eya2 inh 4 and HP1b binding inh 21%.
Screening Cc1ccc(NC(=O)C2CCCN(S(=O)(=O)c3cccnc3)C2)c(C)c1 (centres undefined) returned CtBP-E1A blk 0, G9a inh -1%, BAZ2B block 1%, JMJD2A Tudor inh -10%, Six1-Eya2 inh 1 and HP1b binding inh 21%.
